TDP1 cell CPT: qHTS for Inhibitors of human tyrosyl-DNA phosphodiesterase 1 (TDP1): qHTS in cells in presence of CPT; Potency, µM (doses to about 46.2 µM), without a hit: at the top dose activity change, negative = growth inhibition, hits mostly inhibitors; hit rate 12% among 420,000; chicken DT40 Tdp1-/-;hTDP1 cells + 20 nM CPT, ATP luminescence, 48 h; note: nearly all actives have a fitted effect of over 55% in size
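Chicken DT40 Tdp1-/- cells stably complemented with human TDP1 were seeded at 400 cells/well in medium containing 20 nM camptothecin, exposed to pin-transferred compounds, and grown at 37 °C for at least 48 hr. Viability was read as ATP luminescence.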
ELG1 repair inh: qHTS screen for small molecules that inhibit ELG1-dependent DNA repair in human embryonic kidney (HEK293T) cells expressing luciferase-tagged ELG1; HEK293T ELG1-luciferase reporter, luminescence, 16 h; DNA damage induced by 5-fluorouridine; AID 504467, 2011; hit rate 2.3% among 330,000; Potency, µM (doses to about 46.1 µM), inactives show at the highest dose activity change, negative = inhibition, most hits filed as inhibitors; note: nearly all actives have a fitted effect of over 55% in size
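5-Fluorouridine DNA damage + compound/DMSO, 2,000 cells/well, 16 h, 37 °C/5% CO2. ONE-Glo, 30 min RT, luminescence. Readout = decrease in reporter signal.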
12-LOX inh: Primary qHTS assay for inhibitors of human arachidonate 12S-lipoxygenase (ALOX12): Round 2; purified 12hLO, xylenol orange hydroperoxide absorbance; Polyunsaturated fatty acid lipoxygenase ALOX12 (Homo sapiens), P18054; hit rate 1.1% among 580,000; Potency, µM (top dose mostly 108 µM), for inactives: top-dose activity change, negative = inhibition, most hits filed as inhibitors
Target sequence (P18054 whole entry, looked up): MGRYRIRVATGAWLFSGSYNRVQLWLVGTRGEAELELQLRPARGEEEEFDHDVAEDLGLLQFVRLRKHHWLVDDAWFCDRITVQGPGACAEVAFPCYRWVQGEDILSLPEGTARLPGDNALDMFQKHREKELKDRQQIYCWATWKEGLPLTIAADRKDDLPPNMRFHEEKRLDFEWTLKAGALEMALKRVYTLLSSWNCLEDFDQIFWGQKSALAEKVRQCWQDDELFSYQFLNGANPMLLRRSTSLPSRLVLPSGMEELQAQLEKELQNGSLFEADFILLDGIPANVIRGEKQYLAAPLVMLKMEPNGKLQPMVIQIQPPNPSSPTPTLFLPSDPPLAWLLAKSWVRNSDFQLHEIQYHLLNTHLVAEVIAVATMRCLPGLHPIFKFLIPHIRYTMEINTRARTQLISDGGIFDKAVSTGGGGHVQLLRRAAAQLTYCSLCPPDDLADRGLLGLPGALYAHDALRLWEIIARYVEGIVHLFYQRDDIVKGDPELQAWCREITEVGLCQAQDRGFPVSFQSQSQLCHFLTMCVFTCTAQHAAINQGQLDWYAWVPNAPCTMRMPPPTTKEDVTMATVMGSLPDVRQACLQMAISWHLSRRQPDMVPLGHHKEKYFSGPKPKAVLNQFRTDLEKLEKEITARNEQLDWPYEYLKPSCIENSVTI
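Hydroperoxide product was detected by ferrous iron/xylenol orange as the 573 to 405 nm absorbance ratio. Arachidonic acid at 40 uM (final) was turned over for 30 min at room temperature by 150 nM human 12hLO, pH 7.0 Hepes buffer, after 15 min compound preincubation.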
RORg inh: qHTS for inhibitors of ROR gamma transcriptional activity. AID 2551, 2010. hit rate 5.4% among 310,000. Drosophila S2 Gal4-RORgamma UAS-luciferase reporter, 20 h. Potency, µM (doses to about 53.6 µM), without a hit: at the highest dose activity change, negative = inhibition, actives largely listed as inhibitors; note: nearly all actives have a fitted effect of over 60% in size
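Read-out: Photinus luciferase luminescence; inhibitors lower reporter signal. Insect Schneider cells with Gal4-ROR gamma fusion under metallothionein promoter, UAS reporter; 700 uM final copper sulfate induction, 20 hr, ambient temperature.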
VP16 counter: VP16 counterscreen qHTS for inhibitors of ROR gamma transcriptional activity. Drosophila S2 Gal4-VP16 UAS-luciferase, luminescence, 20 h. Potency, µM (series often up to 53.6 µM), for the others: top-dose activity, negative = inhibition, actives largely listed as inhibitors. hit rate 3.5% among 310,000. AID 2546, 2010;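 note: Gal4-VP16 expression switched on by copper sulfate through the metallothionein promoter; nearly all actives have a fitted effect of over 50% in size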
TDP1 cell noCPT: qHTS for Inhibitors of human tyrosyl-DNA phosphodiesterase 1 (TDP1): qHTS in cells in absence of CPT; DT40 Tdp1-/- hTDP1 cells, no CPT, ATP luminescence, 48 h; Potency, µM (top dose mostly 46.2 µM), for the others: at the top dose activity change, negative = growth inhibition, most hits filed as inhibitors; hit rate 15% among 420,000; note: nearly all actives have a fitted effect of over 55% in size
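Chicken DT40 Tdp1-/- cells stably complemented with human TDP1 were seeded at 400 cells/well with DMSO in place of 20 nM camptothecin. After compound pinning, cells grew at least 48 hr at 37 °C; viability read by CellTiter-Glo luminescence.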
The depositor's hits bear a star; u = inconclusive; x = no result given; [ ] = another dose, or the depositor's remark. Only some compounds are listed: those with a hit (about 15% of all), similar ones and a draw of the others. Calls come from the whole dose curve; as a rule, active = well fitted curve in the direction sought with a large enough effect; inconclusive = small, poorly fitted or top-dose-only effect, or another doubt; inactive = no such curve, though single readings can be large; an effect the other way counts as inactive or inconclusive. % is set by controls: 0 for no effect and ±100 for the full control effect; potency is the fitted concentration of half-maximal effect.

SMILES	TDP1 cell CPT	ELG1 repair inh	12-LOX inh	RORg inh	VP16 counter	TDP1 cell noCPT
CC(C)CC(=O)Nc1nc(-c2ccc(S(=O)(=O)N3CCOCC3)cc2)cs1	13µM*	u	-2.8%	x	x	16.4µM*
Cc1ccccc1-c1nc(CN2CCC(C(=O)NC3CCN(Cc4ccccc4)CC3)CC2)c(C)o1	20.6µM*	x	8.9%	x	x	u
COc1cc(F)ccc1-c1ccc(=O)n(Cc2c(F)cccc2Cl)n1	x	x	-19.5%	x	x	x
COc1ccc(NC(=O)C2CC(=O)N/C(=N/NC(=O)c3ccc(Cl)cc3)S2)cc1 (configuration not stated)	-3.1%	16.2%	3.5%	1.26µM*	-26.5%	4.6%
Clc1ccc(-c2nc3ccncc3[nH]2)cc1	10.3µM*	u	-17.7%	16.7%[10 µM]	6.0%	u
Cc1ccc2nc3c(c(Nc4ccc(O)cc4)c2c1)CCC3	u	-1.7%	6.7%	-2.9%	4.9%	18.4µM*
Cc1ccc(NC(=O)CN2C(=O)NC(c3ccc(Cl)cc3)C3=C2COC3=O)cc1 (configuration not stated)	x	x	11.2µM*	x	x	x
COC(CNC(=O)c1ccc2nc(-c3ccccc3)c(-c3ccccc3)nc2c1)OC	u	u	12.5%	22.6%	-1.2%	11.6µM*
O=C(O)c1cc(/C=C/C(=O)c2cc(F)ccc2O)c2c(c1)COCO2	-29.5%	u	-32.0%	12.6µM*	10µM*	u
Cc1cc(Br)cn2c(CC(C)(C)C)c(-c3cccc(Cl)c3)nc12	-13.1%	x	-14.9%	x	x	u
C=CCc1c(C)c2ccc(OCC(=O)c3ccccc3)cc2oc1=O	x	x	19.5%	x	x	x
Cc1cc(C)n(-c2cc(N3CCN(C(=O)c4ccc(C(C)(C)C)cc4)CC3)ccc2[N+](=O)[O-])n1	u	u	5.2%	u	-16.1%	u
COc1ccccc1-c1ccccc1C1=CC(=O)CC(C)(C)C1=O	-4.7%	x	-7.1%	x	x	-26.6%
CN(C)C(=O)COC(=O)c1ccccc1-c1nc2ccccc2s1	x	x	6.4%	x	x	x
CCC(C(=O)NC1CCN(c2cc(C(F)(F)F)nc(C)n2)CC1)c1ccccc1 (configuration not stated)	x	x	27.9%	x	x	x
Cc1cc(C)c2c3c(sc2n1)C(c1cccc(F)c1)C(C#N)=C(N)O3 (configuration not stated)	u	16.0%	u	1.2%	7.5%	16.4µM*
COc1ccc(C(=O)NC(Nc2ccc(C)cc2)C(Cl)(Cl)Cl)cc1 (configuration not stated)	20.6µM*	5.4%	-19.4%	0.6%[10 µM]	-74.6%	18.4µM*
COc1ccc(CNc2ncncc2-c2cccc(C#N)c2)c(OC)c1	u	x	-9.6%	u	5.8%	u
Cn1c(Cc2ccccc2)nnc1SCc1cc(=O)n2ccsc2n1	7.4%	u	-2.2%	0.3%	0.7%	1.0%
Cc1ccc(NC(=O)c2cc(-c3cccnc3)nc3ccc(C)cc23)nc1	x	x	-3.8%	x	x	x
O=C(Nc1nn[nH]n1)c1cccc(S(=O)(=O)N2CCCCCC2)c1	x	x	10µM*	x	x	x
COc1ccc(NC(=O)CSc2nnc(NC(=O)c3ccccc3C(=O)O)s2)cc1	25.9µM*	-3.6%	u	-11.2%	6.1%	u

Assay outcomes deposited in PubChem by National Center for Advancing Translational Sciences (NCATS).
